Screening data deposited in PubChem BioAssay by National Center for Advancing Translational Sciences (NCATS).
HCMV antiviral: blocks human cytomegalovirus replication. HFF cells, HCMV-luciferase reporter, 72 h; hits give low values. activity change, negative = inhibition, % at 57.5 µM. hit rate 4.5% among 410,000. AID 1259415; in the data active = activity change below about -60%; inconclusive = no clear call, values can overlap the other calls; inactive = above about -39%
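Two compound doses tested in HFFs infected with HCMV-luciferase, MOI 1 PFU/cell, 72 h at 37C. Lysate luminescence read with OneGlo; data normalized against buffer-only and 10uM Salinomycin inhibitor controls.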
MARV entry inh: Marburg virus entry inhibition | Marburg virus pseudotyped entry inhibition, cell reporter | Potency, µM (highest dose often 37.8 µM), inactives show at the top dose activity change, negative = inhibition, hits mostly inhibitors | hit rate 1.8% among 300,000 | AID 540276; calls by dose curve; tested in HEK293 cells; also: potency is read from the fitted curve at half-maximal effect
FMDV inh: antivirals against foot and mouth disease virus | FMDV antiviral cell-based qHTS | Potency, µM (top dose mostly 57.9 µM), without a hit: at the top dose activity change, negative = inhibition, most hits filed as inhibitors | hit rate 1.2% among 410,000; calls by dose curve; tested in HEK293T cells; also: read-out not given here; potency is read from the fitted curve at half-maximal effect; nearly all actives have a fitted effect of over 45% in size
LASV entry inh: inhibitors of Lassa virus binding or cell entry; Lassa virus pseudotype entry inhibition, cell reporter; Potency, µM (doses to about 37.9 µM), inactives show at the top dose activity change, negative = inhibition, most hits filed as inhibitors; hit rate 1.2% among 300,000; calls by dose curve; tested in HEK293 cells; also: potency is read from the fitted curve at half-maximal effect; nearly all actives have a fitted effect of over 50% in size
* = called active by the depositor; ? = inconclusive; · = not tested or not shown; ! = not active in a repeat; [ ] = another dose, or the depositor's remark. Hits are enriched below; roughly 6.2% of the tested compounds scored in any of these assays. % is scaled to controls: 0 for no effect and ±100 for the full control effect.

SMILES	HCMV antiviral	MARV entry inh	FMDV inh	LASV entry inh
O=C(C1CCCO1)N1CCN(C(=S)Nc2ccc(Cl)cc2)CC1 (stereo not given)	-12	?	52%	-10%
COc1ccc2c(c1)OC(C)CN(CCNC(=O)c1csc(-c3cccs3)n1)C2 (stereo not given)	·	·	-3%	·
COc1ccc(C2=Nn3c(nnc3-c3ccccc3OC)SC2)cc1OC	-97*	?	-19%	?
CCc1ccc2c(c1)NC(=O)C2(C)Cc1ccccc1OC (stereo not given)	-71*	·	-22%	·
CCCCC(=O)N1CCc2cc(OC)c(OC)cc2C1COc1ccc(OC)cc1 (stereo not given)	-98*	·	0%	-15%[46.1 µM]
COc1cc(-c2c(OC)cccc2OC)cc2c1OCCN(Cc1cn[nH]c1-c1ccc(Cl)cc1)C2	·	·	-1%	·
COc1ccc(NC(=O)/C(Cl)=C(/Cl)S(=O)Cc2ccc(Cl)cc2)cn1 (stereo not given)	-100*	?	8.9µM*	3.2µM*
O=C(Nc1cc(C(F)(F)F)ccc1N1CCOCC1)c1cccs1	13	?	-27%	-9%
Cc1ccc(OCC(=O)c2cc(C)n(-c3ccccc3)c2C)c([N+](=O)[O-])n1	-99*	?	?	?
Cc1sc2nc(SCC(=O)Nc3ccc(Cl)c(C(=O)O)c3)[nH]c(=O)c2c1C	0	13µM*	-16%	?
COc1cc(=O)n2c(c1C(=O)N(C)Cc1ccsc1)CCN(Cc1cnn(C)c1C)CC2	·	·	7%	·
COCCNC(=O)C1CCCN(Cc2cccc(C#N)c2)CC1 (stereo not given)	-61*	·	-17%	·
Cc1cccc(N=C2NC(=O)/C(=C/c3cccs3)S2)c1	-1	?	32%	?
Cc1[nH]n(-c2ccccc2)c(=O)c1N=Nc1c(O)cc(S(=O)(=O)N(C)C)c2ccccc12	-99*	·	13µM*	·
COc1cc(NC(=O)CN2C(=O)NC(c3ccccc3)(c3ccccc3)C2=O)cc(OC)c1	?	-12%[46.1 µM]	-14%	?
CC(O)(CS(=O)(=O)Cc1ccc(Cl)cc1)C(=O)Nc1cccc(C(F)(F)F)c1 (stereo not given)	-103*	-6%	-12%	-2%
Cc1cc(/C=C2\SC(=S)N(C)C2=O)c(C)n1-c1cccc(O)c1	-92*	·	1.3µM*	·
N#Cc1cccc(NC(=O)CNc2cccc(S(=O)(=O)N3CCCCC3)c2)c1	?	?	35µM*	-21%
C[C@@H]1CN([C@H](C)CO)S(=O)(=O)c2ccc(Br)cc2O[C@H]1CN(C)CC1CCOCC1	-22	·	·	·
CC(=O)c1ccc(OCC(O)CN(C)CCOc2ccc(Br)cc2)cc1 (stereo not given)	-16	8.9µM*	?	?
O=C(O)c1ccccc1Nc1ccc([N+](=O)[O-])cc1	?	0.5µM*	46%	1.1µM*
C[C@H](CO)N1C[C@H](C)[C@@H](CN(C)C(=O)Nc2ccnc(N3CCOCC3)c2)OCc2cn(nn2)CCCC1=O	3	·	·	·
Cc1ccc(-c2nc(C(=O)NCC3CCCO3)cc3c2[nH]c2ccccc23)cc1 (stereo not given)	-95*	·	?	·
CC(C)(C)S(=O)N1Cc2ccc(CO)cc2[C@@H]1CCO (stereo not given in full)	-4	·	40µM*	·
c1ccc(CNc2nc(-c3cccnc3)nc3ccccc23)cc1	-37	·	?	·
SMILES	HCMV antiviral	MARV entry inh	FMDV inh	LASV entry inh
COCC(C)NC(=O)CSc1nc(-c2ccccc2)c(-c2ccccc2)o1 (stereo not given)	-67*	?	·	?
CCOc1ccccc1CN1CCc2nc(N3CCN(c4ccccc4F)CC3)ncc2C1	-64*	·	28µM*	-18%[46.1 µM]
COc1cc(NC(=O)c2cc([N+](=O)[O-])ccc2NC(=O)CN2CCN(c3ccccn3)CC2)cc(OC)c1	-12	8.9µM*	-25%	?
Cc1cc(C)c(C(=O)Nc2ccccc2)c(SCC(=O)Nc2ccc(Br)cc2C)n1	-69*	?	-11%	-18%[46.1 µM]
CSCC[C@@H](N)C(=O)O	·	·	-14%	·
CC1(C)[C@H]2CC[C@]1(C)[C@H](NC(=O)CCN1CCCCC1)C2	·	-19%	·	·
COc1ccccc1N1CCN(C(=O)CCc2nnc3n(C)c(=O)c4sccc4n23)CC1	-3	3%[46.1 µM]	0%	5%[46.1 µM]
CCN(C(=O)C(NS(=O)(=O)c1ccc(Br)s1)c1ccccc1)c1ccc(C)c(C)c1 (stereo not given)	-64*	?	-24%	?
CCC1CCCCN1CCCNC(=O)Cn1nc(-c2ccc(C)cc2)ccc1=O (stereo not given)	-71*	?	·	-5%
O=C1N=C(N2CCC(Cc3ccccc3)CC2)S/C1=C/c1cn[nH]c1-c1ccccc1	-17	10µM*	?	?
COc1ccccc1CNC(=O)CSCc1cnn(-c2ccccc2)c1-n1cccc1	38	-17%	?	?
COC(=O)c1sccc1S(=O)(=O)N(CC(=O)Nc1cc(C)ccc1C)c1ccc(C)c(C)c1	-1	·	-24%	?
COc1ccc(S(=O)(=O)N2CCC(C(=O)NCCc3ccc(OC)c(OC)c3)CC2)cc1	-5	·	-18%	·
O=C(Nc1ccc(Oc2cccnc2)cc1)c1ccccc1F	-86*	?	41%	24%
O=C(CN1C(=O)CC(c2ccco2)Sc2ccccc21)Nc1ccc(OC(F)(F)F)cc1 (stereo not given)	11	18%[46.1 µM]	-8%	·
COc1ccccc1NC(=O)Nc1nc(CC(=O)N2CCN(c3ccc(F)cc3)CC2)cs1	-23	11µM*	?	?
COc1cc(NS(=O)(=O)c2cc3c(cc2C)N(C)CCO3)cc(OC)c1OC	7	·	57%	11%[46.1 µM]
COc1ccc(-c2noc3ccccc23)cc1	4	·	·	·
Cn1c(C(=O)NCC2CCCO2)cc2oc3ccccc3c21 (stereo not given)	33	?	5%	?
O=C(C1CCCCC1)N1C[C@H](O)[C@H](n2cc(C3CC3)nn2)C[C@@H]1c1ccc(Cl)cc1	·	·	·	-15%[46.1 µM]
Cc1cccc(CNc2ncnc3ccc(-c4ccc5c(c4)OCCO5)cc23)c1	-89*	·	?	·
COC(=O)N1CCC2(CCN(Cc3ccc(C#N)cc3)CC2)CC1	·	·	-7%	·
Cc1ccc(OCCOCCN2CCN(C)CC2)c(C(C)(C)C)c1	-25	·	-8%	·
COc1ccc(OC)c(NC(=O)c2cccc(N3C(=O)C4C5CCC(C5)C4C3=O)c2)c1 (stereo not given)	0	?	20µM*	?
FC(F)(F)c1nnc(Nc2ccc(Cl)cc2)s1	-38	-10%[46.1 µM]	?	-34%
SMILES	HCMV antiviral	MARV entry inh	FMDV inh	LASV entry inh
NC(N)=Nc1cc2ccccc2c2ccccc12	-83*	·	·	·
Cc1ccc(C)c(CNC(=O)c2sc3ncnc(N(C)C4CCCCC4)c3c2C)c1	-26	·	-23%	?
Cc1ccc(NC(=O)C(C)Sc2nc3c(c(=O)[nH]2)CCCC3)cc1Cl (stereo not given)	-9	-15%[46.1 µM]	-16%	-1%[46.1 µM]
Cc1ccc(-c2ccccc2)n1-c1ccc(C(=O)O)cc1	26	14%	-19%	27%
O=C(O)CSc1cc(NS(=O)(=O)c2cccc([N+](=O)[O-])c2)c2ccccc2c1O	0	·	10µM*	·
Cc1ccc(-c2cc(C(=O)NCCc3ccccc3)c3ccccc3n2)cc1C	11	·	-4%	4%[46.1 µM]
